Measurements: PubChem BioAssay AID1159580 (chemical genetic matrix, 2015)
“And” between values parts separate entries of the source, which are not always exact repeats. Equal entries are not always repeated. Out of some 5,500 compounds screened, about 2,000 (36%) were called active. Roughly 18% stayed inconclusive and do not appear here. The list shows a part of the results. Unmarked numbers belong to inactive results. Rule as the data show it: active = normalized growth mostly below about 0.91 (no sharp cut-off); inconclusive = no clear call, values can overlap the other calls; inactive = mostly above about 0.92.

Assay: chemical genetic growth profiling, strain panel (AID 1159580);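 also: tested at 20 µM; growth read once vehicle control cultures reached saturation at 30 °C; 1 = growth at the plate median or of vehicle wells; lower values mean less growth of the strain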
Settings: S. cerevisiae deletion strains, growth OD

CC(=O)OC1CCC23CC1(C)CCC2C(C)(C)CC3OC(C)=O (stereo unspecified)
normalized growth (locus YAL021C, strain ccr4, active compounds read low): 1.04 | normalized growth (locus YAL026C, strain drs2, active compounds read low): 1.02 | normalized growth (locus YAL030W, strain snc1, active compounds read low): 0.996 | normalized growth (locus YBL061C, strain skt5, active compounds read low): 1.01 | normalized growth (locus YBR009C, strain hhf1, active compounds read low): 1.01 | normalized growth (locus YBR021W, strain FUR4, active compounds read low): 1.01 | normalized growth (locus YBR023C, strain chs3, active compounds read low): 0.981 | normalized growth (locus YBR171W, strain sec66, active compounds read low): 0.999 | normalized growth (locus YBR229C, strain ROT2, active compounds read low): 0.988 | normalized growth (locus YBR231C, strain swc5, active compounds read low): 1.02 | normalized growth (locus YBR279W, strain paf1, active compounds read low): 1.04 | normalized growth (locus YCL011C, strain gbp2, active compounds read low): 0.995 | normalized growth (locus YCL016C, strain dcc1, active compounds read low): 0.978 | normalized growth (locus YCL029C, strain bik1, active compounds read low): 1.01 | normalized growth (locus YCL061C, strain MRC1, active compounds read low): 1.01 | normalized growth (locus YCL069W, strain vba3, active compounds read low): 0.991 | normalized growth (locus YCR088W, strain abp1, active compounds read low): 0.992 | normalized growth (locus YDL005C, strain med2, active compounds read low): 0.994 | normalized growth (locus YDL035C, strain GPR1, active compounds read low): 1.01 | normalized growth (locus YDL040C, strain nat1, active compounds read low): 0.999 | normalized growth (locus YDL074C, strain BRE1, active compounds read low): 1.01 | normalized growth (locus YDL101C, strain DUN1, active compounds read low): 1.04 | normalized growth (locus YDL134C, strain PPH21, active compounds read low): 1.02 | normalized growth (locus YDL185W, strain tfp1, active compounds read low): 1.03 | normalized growth (locus YDL192W, strain arf1, active compounds read low): 0.974 | normalized growth (locus YDR001C, strain nth1, active compounds read low): 0.984 | normalized growth (locus YDR069C, strain doa4, active compounds read low): 1.01 | normalized growth (locus YDR101C, strain arx1, active compounds read low): 0.98 | normalized growth (locus YDR137W, strain rgp1, active compounds read low): 0.882 | normalized growth (locus YDR159W, strain sac3, active compounds read low): 1.03 | normalized growth (locus YDR162C, strain NBP2, active compounds read low): 0.95 | normalized growth (locus YDR195W, strain ref2): 1.03 | normalized growth (locus YDR297W, strain sur2, active compounds read low): 1.01 | normalized growth (locus YDR318W, strain mcm21, active compounds read low): 1 | normalized growth (locus YDR334W, strain swr1, active compounds read low): 1.01 | normalized growth (locus YDR335W, strain msn5, active compounds read low): 1 | normalized growth (locus YDR388W, active compounds read low): 0.989 | normalized growth (locus YDR392W, strain spt3, active compounds read low): 0.528 (active) | normalized growth (locus YDR502C, strain sam2, active compounds read low): 1.01 | normalized growth (locus YEL003W, strain gim4, active compounds read low): 1.03 | normalized growth (locus YEL037C, strain rad23, active compounds read low): 1.01 | normalized growth (locus YEL061C, strain CIN8 (second series), active compounds read low): 1 | normalized growth (locus YER015W, strain faa2, active compounds read low): 1.02 | normalized growth (locus YER016W, strain bim1, active compounds read low): 1 | normalized growth (locus YER110C, active compounds read low): 1.03 | normalized growth (locus YER111C, strain swi4, active compounds read low): 1.01 | normalized growth (locus YER155C, strain BEM2 (second series), active compounds read low): 0.99 | normalized growth (locus YER155C, strain BEM2, active compounds read low): 1.02 | normalized growth (locus YER167W, strain BCK2, active compounds read low): 0.997 | normalized growth (locus YFR010W, strain ubp6, active compounds read low): 1.05 | normalized growth (locus YGL078C, strain dbp3, active compounds read low): 1 | normalized growth (locus YGL086W, strain mad1, active compounds read low): 0.959 | normalized growth (locus YGL167C, strain pmr1, active compounds read low): 0.993 | normalized growth (locus YGL173C, strain kem1, active compounds read low): 1.03 | normalized growth (locus YGL227W, strain vid30, active compounds read low): 1.01 | normalized growth (locus YGL240W, strain doc1, active compounds read low): 1.01 | normalized growth (locus YGL248W, strain PDE1, active compounds read low): 1.04 | normalized growth (locus YGL253W, strain hxk2, active compounds read low): 1.02 | normalized growth (locus YGR078C, strain PAC10, active compounds read low): 0.987 | normalized growth (locus YGR135W, strain pre9, active compounds read low): 1.02 | normalized growth (locus YGR252W, strain gcn5, active compounds read low): 1.1 | normalized growth (locus YHR013C, strain ard1, active compounds read low): 1.01 | normalized growth (locus YHR027C, strain rpn1, active compounds read low): 1 | normalized growth (locus YHR030C, strain SLT2, active compounds read low): 1.01 | normalized growth (locus YHR079C, strain IRE1 (second series), active compounds read low): 0.995 | normalized growth (locus YHR079C, strain IRE1, active compounds read low): 1.01 | normalized growth (locus YHR094C, strain hxt1, active compounds read low): 0.998 | normalized growth (locus YHR129C, strain ARP1, active compounds read low): 1 | normalized growth (locus YHR142W, strain chs7, active compounds read low): 0.963 | normalized growth (locus YHR200W, strain rpn10, active compounds read low): 0.995 | normalized growth (locus YIL066C, strain RNR3, active compounds read low): 0.997 | normalized growth (locus YIL073C, strain SPO22, active compounds read low): 0.995 | normalized growth (locus YIL125W, strain kgd1, active compounds read low): 0.998 | normalized growth (locus YIR030C, strain dcg1, active compounds read low): 0.988 | normalized growth (locus YJL092W, strain hpr5, active compounds read low): 1.01 | normalized growth (locus YJL095W, strain BCK1 (second series), active compounds read low): 1.01 | normalized growth (locus YJL095W, strain BCK1, active compounds read low): 0.969 and 1.04 | normalized growth (locus YJL115W, strain asf1, active compounds read low): 1.01 | normalized growth (locus YJL129C, strain trk1, active compounds read low): 0.881 | normalized growth (locus YJL134W, strain LCB3, active compounds read low): 0.998 | normalized growth (locus YJL154C, strain vps35, active compounds read low): 1 | normalized growth (locus YJL164C, strain tpk1, active compounds read low): 1.02 | normalized growth (locus YJL166W, strain qcr8, active compounds read low): 0.993 | normalized growth (locus YJL168C, strain set2, active compounds read low): 0.985 | normalized growth (locus YJL187C, strain SWE1 (second series), active compounds read low): 1.07 | normalized growth (locus YJR043C, strain POL32, active compounds read low): 1.04 | normalized growth (locus YJR066W, strain TOR1, active compounds read low): 0.98 | normalized growth (locus YJR075W, strain HOC1, active compounds read low): 0.999 | normalized growth (locus YKL009W, strain mrt4, active compounds read low): 0.992 | normalized growth (locus YKL068W, active compounds read low): 0.972 | normalized growth (locus YKL085W, strain MDH1 (second series), active compounds read low): 0.967 | normalized growth (locus YKL085W, strain MDH1, active compounds read low): 0.967 | normalized growth (locus YKL160W, strain elf1, active compounds read low): 1 | normalized growth (locus YKR001C, strain vps1, active compounds read low): 1.01 | normalized growth (locus YKR026C, strain gcn3, active compounds read low): 0.991 | normalized growth (locus YKR091W, strain srl3, active compounds read low): 0.981 | normalized growth (locus YLL001W, strain dnm1, active compounds read low): 0.995 | normalized growth (locus YLL026W, active compounds read low): 1 | normalized growth (locus YLL041C, strain sdh2, active compounds read low): 0.994 | normalized growth (locus YLR027C, strain aat2, active compounds read low): 1.01 | normalized growth (locus YLR039C, strain RIC1, active compounds read low): 0.968 | normalized growth (locus YLR058C, strain SHM2, active compounds read low): 1.05 | normalized growth (locus YLR102C, strain apc9, active compounds read low): 1.01 | normalized growth (locus YLR113W, strain HOG1, active compounds read low): 1 | normalized growth (locus YLR221C, strain rsa3, active compounds read low): 1.01 | normalized growth (locus YLR258W, strain gsy2, active compounds read low): 1.01 | normalized growth (locus YLR262C, strain YPT6 (second series), active compounds read low): 0.961 | normalized growth (locus YLR262C, strain YPT6, active compounds read low): 0.929 | normalized growth (locus YLR268W, strain sec22, active compounds read low): 0.997 | normalized growth (locus YLR320W, strain mms22, active compounds read low): 0.959 | normalized growth (locus YLR342W, strain FKS1 (second series), active compounds read low): 1 | normalized growth (locus YLR342W, strain FKS1, active compounds read low): 0.988 | normalized growth (locus YLR357W, strain rsc2, active compounds read low): 1.07 | normalized growth (locus YLR370C, strain arc18, active compounds read low): 1.04 | normalized growth (locus YLR371W, strain rom2, active compounds read low): 0.959 | normalized growth (locus YLR384C, strain iki3, active compounds read low): 0.997 | normalized growth (locus YLR418C, strain cdc73, active compounds read low): 0.904 | normalized growth (locus YML016C, strain PPZ1, active compounds read low): 1.02 | normalized growth (locus YML032C, strain rad52, active compounds read low): 1.01 | normalized growth (locus YML120C, strain ndi1, active compounds read low): 0.965 | normalized growth (locus YML124C, strain tub3, active compounds read low): 0.99 | normalized growth (locus YMR058W, strain fet3, active compounds read low): 1.03 | normalized growth (locus YMR078C, strain ctf18, active compounds read low): 0.991 | normalized growth (locus YMR125W, strain sto1, active compounds read low): 1 | normalized growth (locus YMR129W, active compounds read low): 1 | normalized growth (locus YMR205C, strain PFK2, active compounds read low): 0.924 | normalized growth (locus YMR223W, strain ubp8, active compounds read low): 1 | normalized growth (locus YMR231W, strain pep5, active compounds read low): 1.02 | normalized growth (locus YMR307W, strain GAS1, active compounds read low): 0.976 | normalized growth (locus YNL067W, strain RPL9B, active compounds read low): 1.01 | normalized growth (locus YNL071W, strain lat1, active compounds read low): 0.836 (active) | normalized growth (locus YNL153C, strain GIM3, active compounds read low): 1.03 | normalized growth (locus YNL183C, strain NPR1, active compounds read low): 0.974 | normalized growth (locus YNL209W, strain ssb2, active compounds read low): 1.01 | normalized growth (locus YNL233W, strain BNI4, active compounds read low): 1.01 | normalized growth (locus YNL248C, strain rpa49, active compounds read low): 1.04 | normalized growth (locus YNL250W, strain rad50, active compounds read low): 1.03 | normalized growth (locus YNL271C, strain bni1, active compounds read low): 0.996 | normalized growth (locus YNL298W, strain CLA4, active compounds read low): 1 | normalized growth (locus YNL307C, strain MCK1, active compounds read low): 0.943 | normalized growth (locus YNL322C, strain KRE1 (second series), active compounds read low): 1.01 | normalized growth (locus YNL322C, strain KRE1, active compounds read low): 1 | normalized growth (locus YNR049C, strain mso1, active compounds read low): 0.984 | normalized growth (locus YNR052C, strain pop2, active compounds read low): 1.01 | normalized growth (locus YOL012C, strain htz1): 0.724 | normalized growth (locus YOL147C, strain pex11, active compounds read low): 1 | normalized growth (locus YOR001W, strain rrp6, active compounds read low): 1.04 | normalized growth (locus YOR061W, strain CKA2, active compounds read low): 1.03 | normalized growth (locus YOR069W, strain VPS5, active compounds read low): 1.01 | normalized growth (locus YOR070C, strain gyp1, active compounds read low): 1.01 | normalized growth (locus YOR080W, strain dia2, active compounds read low): 1.02 | normalized growth (locus YOR083W, strain WHI5, active compounds read low): 1.02 | normalized growth (locus YOR106W, strain vam3, active compounds read low): 1.01 | normalized growth (locus YOR136W, strain idh2, active compounds read low): 1.02 | normalized growth (locus YOR144C, strain elg1, active compounds read low): 0.993 | normalized growth (locus YOR184W, strain ser1, active compounds read low): 0.852 (active) | normalized growth (locus YOR231W, strain MKK1, active compounds read low): 1.04 | normalized growth (locus YOR265W, strain rbl2, active compounds read low): 1.02 | normalized growth (locus YOR270C, strain vph1, active compounds read low): 0.851 | normalized growth (locus YOR290C, strain snf2, active compounds read low): 0.977 | normalized growth (locus YOR316C, strain cot1, active compounds read low): 1 | normalized growth (locus YPL051W, strain arl3, active compounds read low): 0.994 | normalized growth (locus YPL078C, strain atp4, active compounds read low): 0.941 | normalized growth (locus YPL106C, strain sse1, active compounds read low): 1.07 | normalized growth (locus YPL240C, strain hsp82, active compounds read low): 0.999 | normalized growth (locus YPL256C, strain CLN2, active compounds read low): 1.02 | normalized growth (locus YPR119W, strain clb2, active compounds read low): 0.988 | normalized growth (locus YPR141C, strain kar3, active compounds read low): 0.971 | normalized growth (locus YPR163C, strain tif3, active compounds read low): 0.991 | normalized growth (locus YPR167C, strain met16, active compounds read low): 0.994 | normalized growth (strain wtn01, active compounds read low): 0.985
